Assay results as given in PubChem BioAssay AID1159580 (chemical genetic matrix, 2015).
In all, about 5,500 compounds went through this assay and about 2,000 (36%) were called active. Roughly 18% stayed inconclusive and do not appear here. No stated cut-off is given here; in the data, active means normalized growth mostly below about 0.91 (no sharp cut-off); inconclusive means no clear call, values can overlap the other calls; inactive means mostly above about 0.92. The list shows a part of the results.

Test: chemical genetic growth profiling, strain panel (AID 1159580);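 further: tested at 20 µM; growth read once vehicle control cultures reached saturation at 30 °C; 1 = growth at the plate median or of vehicle wells; lower values mean less growth of the strain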
Conditions: growth OD

Measured: normalized growth

NCC(=O)CCC(=O)O
inactive: S. cerevisiae deletion strains, locus YJR075W, strain HOC1, active compounds read low 1.02 | S. cerevisiae deletion strains, locus YKL009W, strain mrt4, active compounds read low 1.07 | S. cerevisiae deletion strains, locus YKL068W, active compounds read low 0.995 | S. cerevisiae deletion strains, locus YKL085W, strain MDH1 (second series), active compounds read low 0.997 | S. cerevisiae deletion strains, locus YKL085W, strain MDH1, active compounds read low 0.997 | S. cerevisiae deletion strains, locus YKL160W, strain elf1, active compounds read low 0.98 | S. cerevisiae deletion strains, locus YKL190W, strain CNB1, active compounds read low 1.01 | S. cerevisiae deletion strains, locus YKR001C, strain vps1, active compounds read low 0.982 | S. cerevisiae deletion strains, locus YKR026C, strain gcn3, active compounds read low 0.981 | S. cerevisiae deletion strains, locus YKR091W, strain srl3, active compounds read low 0.981 | S. cerevisiae deletion strains, locus YLL001W, strain dnm1, active compounds read low 0.93 | S. cerevisiae deletion strains, locus YLL026W, active compounds read low 0.982 | S. cerevisiae deletion strains, locus YLL041C, strain sdh2, active compounds read low 0.987 | S. cerevisiae deletion strains, locus YLR027C, strain aat2, active compounds read low 0.98 | S. cerevisiae deletion strains, locus YLR039C, strain RIC1, active compounds read low 1.03 | S. cerevisiae deletion strains, locus YLR058C, strain SHM2, active compounds read low 1.01 | S. cerevisiae deletion strains, locus YLR102C, strain apc9, active compounds read low 0.983 | S. cerevisiae deletion strains, locus YLR113W, strain HOG1, active compounds read low 1.03 | S. cerevisiae deletion strains, locus YLR221C, strain rsa3, active compounds read low 1.03 | S. cerevisiae deletion strains, locus YLR258W, strain gsy2, active compounds read low 0.994 | S. cerevisiae deletion strains, locus YLR262C, strain YPT6 (second series), active compounds read low 0.958 | S. cerevisiae deletion strains, locus YLR262C, strain YPT6, active compounds read low 1.05 | S. cerevisiae deletion strains, locus YLR268W, strain sec22, active compounds read low 0.953 | S. cerevisiae deletion strains, locus YLR320W, strain mms22, active compounds read low 0.976 | S. cerevisiae deletion strains, locus YLR330W, strain CHS5, active compounds read low 1.01 | S. cerevisiae deletion strains, locus YLR342W, strain FKS1 (second series), active compounds read low 1.03 | S. cerevisiae deletion strains, locus YLR342W, strain FKS1, active compounds read low 0.959 | S. cerevisiae deletion strains, locus YLR357W, strain rsc2, active compounds read low 0.954 | S. cerevisiae deletion strains, locus YLR370C, strain arc18, active compounds read low 1.01 | S. cerevisiae deletion strains, locus YLR371W, strain rom2, active compounds read low 0.988 | S. cerevisiae deletion strains, locus YLR384C, strain iki3, active compounds read low 0.997 | S. cerevisiae deletion strains, locus YLR418C, strain cdc73, active compounds read low 0.994 | S. cerevisiae deletion strains, locus YML016C, strain PPZ1, active compounds read low 1.01 | S. cerevisiae deletion strains, locus YML032C, strain rad52, active compounds read low 0.981 | S. cerevisiae deletion strains, locus YML120C, strain ndi1, active compounds read low 0.983 | S. cerevisiae deletion strains, locus YML124C, strain tub3, active compounds read low 0.997 | S. cerevisiae deletion strains, locus YMR058W, strain fet3, active compounds read low 0.984 | S. cerevisiae deletion strains, locus YMR078C, strain ctf18, active compounds read low 0.991 | S. cerevisiae deletion strains, locus YMR125W, strain sto1, active compounds read low 0.977 | S. cerevisiae deletion strains, locus YMR129W, active compounds read low 0.99 | S. cerevisiae deletion strains, locus YMR205C, strain PFK2, active compounds read low 0.976 | S. cerevisiae deletion strains, locus YMR223W, strain ubp8, active compounds read low 0.998 | S. cerevisiae deletion strains, locus YMR231W, strain pep5, active compounds read low 0.972 | S. cerevisiae deletion strains, locus YMR263W, strain SAP30, active compounds read low 1.01 | S. cerevisiae deletion strains, locus YMR307W, strain GAS1, active compounds read low 1.05 | S. cerevisiae deletion strains, locus YNL067W, strain RPL9B, active compounds read low 0.997 | S. cerevisiae deletion strains, locus YNL071W, strain lat1, active compounds read low 0.995 | S. cerevisiae deletion strains, locus YNL128W, strain TEP1, active compounds read low 1.02 | S. cerevisiae deletion strains, locus YNL153C, strain GIM3, active compounds read low 1 | S. cerevisiae deletion strains, locus YNL183C, strain NPR1, active compounds read low 0.986 | S. cerevisiae deletion strains, locus YNL209W, strain ssb2, active compounds read low 0.997 | S. cerevisiae deletion strains, locus YNL233W, strain BNI4, active compounds read low 1.02 | S. cerevisiae deletion strains, locus YNL248C, strain rpa49, active compounds read low 1 | S. cerevisiae deletion strains, locus YNL250W, strain rad50, active compounds read low 0.993 | S. cerevisiae deletion strains, locus YNL271C, strain bni1, active compounds read low 0.98 | S. cerevisiae deletion strains, locus YNL298W, strain CLA4, active compounds read low 0.984 | S. cerevisiae deletion strains, locus YNL307C, strain MCK1, active compounds read low 1 | S. cerevisiae deletion strains, locus YNL322C, strain KRE1 (second series), active compounds read low 0.964 | S. cerevisiae deletion strains, locus YNL322C, strain KRE1, active compounds read low 1.02 | S. cerevisiae deletion strains, locus YNR049C, strain mso1, active compounds read low 0.981 | S. cerevisiae deletion strains, locus YNR052C, strain pop2, active compounds read low 0.988 | S. cerevisiae deletion strains, locus YOL006C, strain TOP1, active compounds read low 0.983 | S. cerevisiae deletion strains, locus YOL012C, strain htz1 0.968 | S. cerevisiae deletion strains, locus YOL147C, strain pex11, active compounds read low 0.993 | S. cerevisiae deletion strains, locus YOR001W, strain rrp6, active compounds read low 0.994 | S. cerevisiae deletion strains, locus YOR061W, strain CKA2, active compounds read low 1.01 | S. cerevisiae deletion strains, locus YOR069W, strain VPS5, active compounds read low 1.01 | S. cerevisiae deletion strains, locus YOR070C, strain gyp1, active compounds read low 0.989 | S. cerevisiae deletion strains, locus YOR080W, strain dia2, active compounds read low 0.976 | S. cerevisiae deletion strains, locus YOR083W, strain WHI5, active compounds read low 0.954 | S. cerevisiae deletion strains, locus YOR106W, strain vam3, active compounds read low 0.956 | S. cerevisiae deletion strains, locus YOR136W, strain idh2, active compounds read low 0.992 | S. cerevisiae deletion strains, locus YOR144C, strain elg1, active compounds read low 0.986 | S. cerevisiae deletion strains, locus YOR184W, strain ser1, active compounds read low 0.976 | S. cerevisiae deletion strains, locus YOR231W, strain MKK1, active compounds read low 1.04 | S. cerevisiae deletion strains, locus YOR265W, strain rbl2, active compounds read low 0.988 | S. cerevisiae deletion strains, locus YOR270C, strain vph1, active compounds read low 1.01 | S. cerevisiae deletion strains, locus YOR290C, strain snf2, active compounds read low 1.01 | S. cerevisiae deletion strains, locus YOR316C, strain cot1, active compounds read low 0.989 | S. cerevisiae deletion strains, locus YPL051W, strain arl3, active compounds read low 0.997 | S. cerevisiae deletion strains, locus YPL055C, strain LGE1, active compounds read low 1.03 | S. cerevisiae deletion strains, locus YPL078C, strain atp4, active compounds read low 0.948 | S. cerevisiae deletion strains, locus YPL106C, strain sse1, active compounds read low 0.998 | S. cerevisiae deletion strains, locus YPL240C, strain hsp82, active compounds read low 0.985 | S. cerevisiae deletion strains, locus YPL241C, strain CIN2, active compounds read low 1 | S. cerevisiae deletion strains, locus YPL256C, strain CLN2, active compounds read low 1.03 | S. cerevisiae deletion strains, locus YPR119W, strain clb2, active compounds read low 0.983 | S. cerevisiae deletion strains, locus YPR141C, strain kar3, active compounds read low 0.993 | S. cerevisiae deletion strains, locus YPR163C, strain tif3, active compounds read low 0.981 | S. cerevisiae deletion strains, locus YPR167C, strain met16, active compounds read low 0.986 | S. cerevisiae deletion strains, strain wtn01, active compounds read low 0.99 | S. cerevisiae strains, strain wild type, active compounds read low 1.01
